High-throughput results (PubChem)
This is one part of a sample in which hits are shown more often than they occur.
C_diff_HTS: inhibitors of Clostridium difficile growth. 0.25% of 86,000 active. Clostridium difficile clinical isolate growth, OD600, 24 h; stronger effect = lower value. AID 1259249. growth activity, negative = inhibition, % at 16 µg/mL (by protocol);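 active = mean growth activity at or below -80% and every replicate also at or below -80%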;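 note: 0% = DMSO wells and -100% = levofloxacin 16 µg/mL wells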
The depositor's hits bear a star; ! = a repeat was not active.

SMILES C_diff_HTS
C[C@@H]1CN([C@@H](C)CO)S(=O)(=O)c2ccc(/C=C/c3ccccc3)cc2O[C@H]1CN(C)Cc1ccc(C(=O)O)cc1 -97*
O=C(C[C@@H]1CC[C@H]2[C@@H](COC[C@H](O)CN2C(=O)Nc2ccc(C(F)(F)F)cc2)O1)NCC1CCCCC1 -5
CO[C@H]1CN(C)C(=O)c2ccc(NC(=O)C3CCC3)cc2OC[C@H](C)N(C(=O)CN(C)C)C[C@H]1C 2
C[C@@H]1CN([C@H](C)CO)C(=O)c2cccc(NC(=O)Nc3ccc(C(F)(F)F)cc3)c2O[C@H]1CN(C)Cc1ccccc1 11
CCCNC(=O)C[C@@H]1CC[C@@H]2[C@H](COC[C@H](O)CN2C(=O)Nc2ccc(Cl)c(Cl)c2)O1 -102*!
N#Cc1cccc(-c2ccc3c(c2)[C@H]2[C@H](CCN2Cc2cncnc2)[C@H](CO)N3)c1 -11
CC(C)(O)C#Cc1ccc([C@H]2[C@H]3CN(Cc4ccccc4F)CCCCN3[C@H]2CO)cc1 4
O=C(C[C@@H]1C=C[C@@H](NC(=O)C2CC2)[C@@H](CO)O1)NCCCN1CCOCC1 1
C[C@@H]1CN([C@@H](C)CO)C(=O)c2cccc(NC(=O)CCCCCC(=O)Nc3ccccc3N)c2O[C@@H]1CN(C)C(=O)NC1CCCCC1 -3
O=C(C1CCC1)N1CCCCN2[C@@H](CO)[C@H](c3ccc(C#CC4CCCC4)cc3)[C@@H]2C1 47
CCCNC(=O)N1CC2(CN(C(=O)CC)C2)c2c(n(C)c3cc(OC)ccc23)[C@@H]1CO -2
COc1ccc(C#Cc2ccc([C@@H]3[C@H](CO)N4CCCCN(C(=O)Nc5cccc(F)c5)C[C@@H]34)cc2)cc1 -85*
CN(C)C(=O)c1cccc(-c2ccccc2[C@@H]2[C@@H](C#N)N(C(=O)C3CCCC3)[C@@H]2CO)c1 7
COCC(=O)N1[C@@H](CO)[C@@H](c2ccc(-c3cccc(OC)c3)cc2)C12CN(C(C)=O)C2 -3
C[C@H]1CN([C@@H](C)CO)C(=O)CCCn2nncc2CO[C@H]1CN(C)C(=O)Nc1cccc(F)c1 9
C[C@@H]1CCCCO[C@H](CN(C)CC2CC2)[C@H](C)CN([C@H](C)CO)C(=O)c2cc(NC(=O)Nc3ccc(C(F)(F)F)cc3)ccc2O1 6
O=C(C[C@H]1C=C[C@@H](NC(=O)C2CC2)[C@H](CO)O1)NCCCN1CCOCC1 4
O=C(C[C@@H]1CC[C@@H]2[C@H](COC[C@@H](O)CN2C(=O)Nc2ccc(Cl)c(Cl)c2)O1)NCc1ccc(F)cc1 -16
COc1cc(CN2CC3(CN(C)C3)c3c([nH]c4cc(OC)ccc34)[C@@H]2CO)cc(OC)c1 1
N#Cc1ccc(-c2ccc3c(c2)[C@@H]2[C@@H](CCN2Cc2cncnc2)[C@@H](CO)N3)cc1 -13
O=C(Nc1cccc(F)c1)N1CCCCN2[C@H](C1)[C@@H](c1ccc(C#Cc3ccccc3)cc1)[C@@H]2CO 3
